Compounds without any hit were thinned out: in the full panel of roughly 83,000, 20% have a hit.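 96-well plates, one dose, 48 hours. Percent growth reported; active if below 10.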 Values without a mark were called inactive. Activity calls are given as the source filed them.
Each molecule was assayed on OVCAR-4 ovarian (assay: NCI-60 one-dose screen, 48 h (100 = growth as untreated, 0 = no growth, -100 = all killed)). Conditions: 10 µM unless noted.
Procedure: Growth inhibition of the OVCAR-4 human tumor cell line is measured as a screen for anti-cancer activity. Cells are grown in 96 well plates and exposed to the test compound for 48 hours. Compounds are tested at a single concentration, which is 10^-5 M for most compounds. The reported endpoint is percent growth (GI% or GIPRCNT), where numbers from 0 - 100% represent growth inhibition, and numbers from -100% - 0 represent cell death. For example, a value of 40 represents 60% growth inhibition. A value of 0 means no net growth occurred over the course of the experiment. A value of -40 indicates 40% of cells at the beginning of the experiment died by the end of the experiment. A value of -100 means all cells are dead at the end of the experiment.
NCI-60 Human Tumor Cell Lines Screen was performed using the standard one-dose NCI protocol, which is described in more detail at https://dtp.cancer.gov/discovery_development/nci-60/default.htm.
Compounds with GIPRCNT values below 10 were considered active. Activity score was based on GIPRCNT using the following formula: […]
Score is 0 for GIPRCNT values of 100 or above, 50 for GIPRCNT values of 0, and 100 for GIPRCNT values of -100.
`CCOC(=O)C1C(=O)OC2CCCCC21` (stereo not given) was tested, and the growth was 102%.
`O=C1/C(=N/O)CCc2ccccc21` showed a growth of 85.7%.
For `C/C(=C\CCc1ccsc1)CC/C=C(\C)CCCN1CCC(CO)CC1`, the growth was 40.8%.
Molecule `O=C1OCCCCCCCCCC#Cc2ccccc21` has a growth of 91.3%.
In the case of `CCOC(=O)/C(=C/c1ccccc1)C(=O)c1ccccc1`, the growth is reported as 81.8%.
In the case of `c1ccc(-c2nn[nH]n2)c(-c2ccc(CN3CCN(c4nsc5ccccc45)CC3)cc2)c1`, the growth is reported as 85.6%.
In the case of `COc1ccc(C2CC(c3ccc(OC)c(OC)c3)=NN2C(=O)c2cc(OC)c(OC)c(OC)c2)c(OC)c1` (stereo not given), the growth is reported as 74.7%.
In the case of `Cc1nn(-c2ccccc2)c2nc(Cl)c(/C=C/C(=O)c3ccccc3)c(-c3ccccc3)c12`, the growth is reported as 107%.
In the case of `COc1ccc(/C=N\Nc2ccc([N+](=O)[O-])cn2)cc1OC`, the growth is reported as -56.6% (active).
For `Clc1ccc([C@@H]2C[C@@H]3Cc4cc(Br)c5ccccc5c4N2O3)c(Cl)c1`, the growth was 84.7%.
In the case of `ClC1=C(Cl)C(Cl)=C(Cl)C1=Cc1ccc(Cl)cc1`, the growth is reported as 75.4%.
`CCC(C)CC(CC)NCCN1CCN(C(CC)CC(C)CC)C1=S` (stereo not given) gave a growth of 37.8%.
Molecule `S=C1SCN(Cc2ccccc2)CN1Cc1ccco1` has a growth of 99.9%.
Work on `COc1ccc(C2CC(c3cccc(Nc4ccnc5cc(Cl)ccc45)c3)=NN2C=O)cc1` (stereo not given) yielded a growth of 61.7%.
In the case of `O=C(/C=C/c1cc2ccccc2[nH]c1=O)c1ccc(Cl)cc1`, the growth is reported as 43.8%.
In the case of `COc1cccc(CCC2C(=O)CCCC2=O)c1`, the growth is reported as 124%.
In the case of `C[n+]1c2ccccc2c(Nc2ccc(N3CCCCC3)cc2)c2[nH]c3ccccc3c21`, the growth is reported as -35.3% (active).
`Clc1ccc(CCC(Cn2ccnc2)Sc2c(Cl)cccc2Cl)cc1` (stereo not given) gave a growth of 60.4%.
`COc1cc(C2C=C(c3ccc(C)cc3)Nc3nc(SC)[nH]c(=O)c32)ccc1Oc1ccnc2cc(Cl)ccc12` (stereo not given) was tested, and the growth was 86.3%.
`c1coc([C@@H]2C[C@@H]3Cc4ccc5ccccc5c4N2O3)c1` showed a growth of 92.4%.
Work on `COc1ccc(C(=O)COc2cccc(/C=C3\Oc4ccc5ccccc5c4C3=O)c2)cc1` yielded a growth of 94.9%.
`O=C(/C(=N/O)S(=O)(=O)c1ccccc1)c1cccs1` showed a growth of 113%.
In the case of `CC12CCC3C(CCC4CC(=O)/C(=C\O)CC43C)C1CCC(=O)O2` (stereo not given), the growth is reported as 112%.
`COc1cc2c(cc1OCCCCCn1c(-c3ccc(OCc4ccccc4)cc3)nc3cc(N4CCOCC4)ccc31)N=C[C@@H]1CCCN1C2=O` gave a growth of 21.4%.
`CCc1[nH]nc(-c2ccc(OC)cc2)c1-c1ccccc1OCCN(CC)CC` was tested, and the growth was 91.4%.
In the case of `O=C(Nc1cccc(-n2cc(-c3ccncc3)c(-c3ccc(O)c(Cl)c3)n2)c1)Nc1ccc(Cl)c(C(F)(F)F)c1`, the growth is reported as -5.46% (active).
In the case of `C/C(=N\N1CC(=O)NC1=O)c1ccc([N+](=O)[O-])o1`, the growth is reported as 105%.
`COc1ccc(-n2nnc(C(=O)O)c2-c2cc(OC)c(OC)c(OC)c2)cc1` gave a growth of 109%.
Work on `CCCCCCC/C(=N\N=C(N)N)c1ccc(O)cc1` yielded a growth of 36.2%.
`OC(CCC(O)(c1ccccc1)c1ccccc1)(c1ccccc1)c1ccccc1` gave a growth of 99.4%.
`CSc1ncc2ncn(C3OC(CO)C(O)C3O)c2n1` (stereo not given) was tested, and the growth was 101%.
In the case of `CC(C)(C)c1ccc(S(=O)(=O)O)s1`, the growth is reported as 96.6%.
In the case of `CC1(C)OC(=O)C(=Cc2ccccc2Br)C(=O)O1`, the growth is reported as 102%.
Work on `Cc1cc(N2CCOCC2)nc(N2CCOCC2)n1` yielded a growth of 93.9%.
`CC(C)c1ccc(C(=O)Nc2sc3c(CN(C)C)c(O)ccc3c2C(N)=O)cc1` gave a growth of 48.5%.
With `CC(C)c1nc(N(C)S(C)(=O)=O)nc(-c2ccc(F)cc2)c1/C=C/[C@@H](O)C[C@@H](O)CC(=O)O` the growth was 100%.
Work on `O=[N+]([O-])c1ccc(Oc2cccc(C(F)(F)F)c2)c([N+](=O)[O-])c1` yielded a growth of 98.2%.
`COc1ccc(/C=C2\NC(=S)NC2=O)cc1` gave a growth of 117%.
In the case of `C[C@]12CC[C@@H]3c4ccc(O)cc4CC[C@H]3[C@@H]1CC[C@@H]2NS(=O)(=O)c1cccc(Br)c1`, the growth is reported as 53.9%.
`O=C1/C(=C/c2ccc([N+](=O)[O-])s2)Oc2ccc(Br)cc21` was tested, and the growth was -75.8% (active).

— PubChem BioAssay (NCI)
